SSB-PriA inh: blocks PriA binding to SSB C-terminal tail | inhibition, % at 33 µM | AlphaScreen SSBct-PriA binding, biotinylated peptide | actives 0.6% (n = 430,000); in the data active = inhibition mostly above about 37%, no sharp cut-off; inactive = mostly below about 20%;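 also: plate controls were negative control peptide for no effect and reference peptide for full effect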
MazF activator: MazEF (E. coli) toxin RNase activation | FAM/BHQ RNA-DNA oligo cleavage fluorescence, 5 h | activation, % at 20 µM | actives 0.32% (n = 350,000); in the data active = activation above about 50%
Target sequence (P0AE70 whole entry, looked up): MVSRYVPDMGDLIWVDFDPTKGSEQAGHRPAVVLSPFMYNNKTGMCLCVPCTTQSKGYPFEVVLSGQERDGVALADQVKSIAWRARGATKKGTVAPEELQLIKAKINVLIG
Yp Topo-I inh: Y. pestis Topo-I inhibition via cleavage products. AID 504884. activity, % at 10 µM. actives 0.064% (n = 360,000). Y. pestis Topo-I cleavage product accumulation, plate reader; in the data active = activity above about 50%, passing the limit was not always enough
3CLpro inhibitor: SARS-CoV 3CLpro protease inhibition; recombinant SARS-CoV 3CLpro, quenched FRET peptide cleavage; inhibition, % at 6 µM; actives 0.14% (n = 290,000); in the data active = inhibition above about 12%
Starred values were filed as active, the others as inactive; . = no result given; + = active, no number; ! = repeats disagree. An excerpt weighted towards active compounds, which were near 0.9% of everything screened.

SMILES	SSB-PriA inh	MazF activator	Yp Topo-I inh	3CLpro inhibitor
N=c1c(S(=O)(=O)c2ccc(Cl)cc2)cc2c(=O)n3ccccc3nc2n1Cc1cccnc1	-0.7	81.4*	9.6	1.9
COc1ccc(NC(=S)NCc2ccc3c(c2)cc(C)n3C)cc1	74.7*	19.3	-2.9	-2.8
CCN1c2ccccc2N(C)C1(C)c1ccccc1 (configuration not stated)	36.0	-4.5	-10.4	5.4
O=C(Cc1ccccc1Cl)N(Cc1cccs1)C1CCOCC1	-35.0	.	.	.
COc1ccc(Nc2nc(Nc3ccc4c(c3)OCO4)nc(N3CCOCC3)n2)cc1	38.0*	.	.	.
CC(=NNC(=S)N1CC2CCC(CC2)C1)c1nccs1	57.1*	3.9	15.5	.
CCc1cc(=O)oc2cc(OCC(=O)NCCCn3ccnc3)ccc12	38.7*	-23.0	-1.3	-3.2
O=C(NCC1CCCO1)c1nn2c(C(F)(F)F)cc(-c3cc(Br)cs3)nc2c1Br (configuration not stated)	-8.0	71.0*	-0.1	-3.1
Cc1ccc(C)c(CSc2nnc([C@@H](N)C(C)C)o2)c1	-1.0	-2.0	89.6*	-0.9
Cc1cc(C)c2nc(N(CCCN(C)C)C(=O)c3ccc4c(c3)OCCO4)sc2c1	0.8	-2.2	-3.6	.
O=C(NCC1CCN(S(=O)(=O)c2cccnc2)CC1)Nc1ccc(C(F)(F)F)cc1	-6.0	.	.	.
COc1cc(Nc2ccc(S(=O)(=O)N3CCN(C)CC3)cc2[N+](=O)[O-])cc(OC)c1	32.1	0.5	0.3	.
O=C(c1ccco1)N1CCC(Cn2cccn2)CC1	-14.0	.	.	.
O=C(CN(c1ccc(F)cc1)S(=O)(=O)c1ccc2c(c1)OCCO2)NCc1cccnc1	51.8*	-1.4	2.2	3.5
O=C(O)CNC(=O)CC1SC(=NN=Cc2ccccc2O)NC1=O (configuration not stated)	-15.7	.	.	.
Cc1cc(C)c(C#N)c(SCC(=O)c2cccs2)n1	-10.2	108.7*	-3.9	-2.6
O=C(NC(=O)c1cccc(F)c1)Nc1nc(-c2ccc(F)cc2)cc(C(F)(F)F)n1	-3.5	21.2	6.2	5.0
CCOC(CNC(=O)C(=O)NCC(c1ccco1)N1CCN(c2ccccc2F)CC1)OCC (configuration not stated)	4.0	.	.	.
Cc1ccc(N=Nc2c(C)nn(-c3ccccc3)c2N)cc1[N+](=O)[O-]	68.0*	.	.	.
CC(Oc1cccc(Cl)c1)C(=O)Nc1cc(S(=O)(=O)N2CCOCC2)ccc1N1CCCCC1 (configuration not stated)	7.2	1.2	70.7*	.
O=C(Cc1cccc2ccccc12)NCC#CCN1CCCC1	6.0	.	.	.
O=C(COc1ccccc1F)NCCn1nc(-c2cccs2)n(C2CC2)c1=O	-3.0	.	.	.
O=C(CCl)NN=C(c1ccccc1)c1ccccc1	-10.3	59.4*	19.3	9.6
CCOc1ccc(S(=O)(=O)NC)cc1	-13.0	.	.	.
N#CC(c1cccc(Cl)c1)c1ccc2c(C(F)(F)F)cc(C(F)(F)F)nc2n1 (configuration not stated)	50.6*	13.0	-2.6	0.7
SMILES	SSB-PriA inh	MazF activator	Yp Topo-I inh	3CLpro inhibitor
Cn1c(=O)c(NCCc2ccccc2)c2c3c(cccc31)C(=O)c1ccccc1-2	-42.9	60.0*	23.8	-93.2
COC(=O)c1ccsc1NC(=O)COc1ccc(Cl)cc1Cl	2.0	.	.	.
CC(C)CN(C(=O)COC(=O)c1cc2ccccc2cc1O)c1c(N)n(Cc2ccccc2)c(=O)[nH]c1=O	1.6	-29.5	80.0*	.
COc1ccc(NC(=O)C(c2cc3c(cc2[N+](=O)[O-])OCO3)N(C)c2ccccc2)cc1 (configuration not stated)	39.1*	-7.5	0.1	8.1
COc1ccccc1N(C(=O)CCl)c1cn(C(C)=O)c2ccccc12	-11.4	0.6	2.5	2.4
O=C(CSc1ncccn1)Nc1cc(Cl)ccc1[N+](=O)[O-]	18.7	13.2	3.3	0.3
CC(=O)Oc1ccc2c(c1)O/C(=C\c1ccncc1)C2=O	2.0	-616.9	4.8	1.4
CCNC(=S)NCc1ccc2[nH]c(C)cc2c1	63.0*	-13.6	-10.6	1.3
CCCCN1CC(=O)N2[C@@H]3c4cc(Br)ccc4OC[C@@H]3[C@H](C(=O)OCC)[C@]2(C)C1=O	-0.5	61.5*	23.9	.
O=C(c1ccc(Cl)cc1)N1C2CCC1CC(S(=O)(=O)c1ccccc1)C2 (configuration not stated)	-6.0	.	.	.
Cc1ccc(C(=O)NCC#N)cc1	-9.0	-1.9	-1.8	-0.9
O=C(CSc1nc(-c2ccccc2)c(-c2ccccc2)[nH]1)NCc1ccco1	41.5*	-12.7	-0.1	-1.8
CCN1/C(=C2/SC(=S)N(NC(C)=O)C2=O)Sc2ccc(OC)cc21	-2.6	14.9	-3.0	-1.5
NNC(=O)CSc1cccc2cccnc12	4.0	-4.3	0.2	3.1
N=c1c(S(=O)(=O)c2ccc(Cl)cc2)cc2c(=O)n3ccccc3nc2n1CCc1ccccc1	.	.	11.9	-4.6
O=C(Nc1cccc(-c2nc3ccccc3s2)c1)c1cccc(F)c1	-13.0	.	.	.
CC(=NNC(=S)N1CCC1)c1ccccn1	72.0*	10.1	1.7	.
O=C(CSc1nnc2scc(-c3ccccc3)n12)c1ccc2c(c1)OCCO2	-7.7	54.8*	10.2	-5.3
O=C(NN=C(Cc1ncc[nH]1)c1ccccc1)c1ccncc1	47.9*	.	.	.
CC1CN(S(=O)(=O)c2ccc(C(=O)N(CCN(C)C)c3nc4ccc(Cl)cc4s3)cc2)CC(C)O1 (configuration not stated)	10.0	.	.	.
CCCCN1C(=O)/C(=C2/Sc3ccc(OC)cc3N2CC)SC1=S	-18.1	71.1*	-15.0	2.8
Cc1sc(NC(=O)COc2cccc(-n3cnnn3)c2)c(C#N)c1C	-15.4	119.6*	3.4	3.4
CC(=NNC(=O)c1cccc2ccccc12)c1ccccn1	66.1*	.	.	.
C=CCN1C(=O)/C(=C2/Sc3ccc(OC)cc3N2CC)SC1=S	-12.0	752.5*	-2.5	-0.2
O=C1ON=C(c2ccccc2)/C1=C/c1ccc(-c2ccccc2[N+](=O)[O-])o1	-1.7	-14.0	-10.3	14.5*
SMILES	SSB-PriA inh	MazF activator	Yp Topo-I inh	3CLpro inhibitor
CSc1ccc(/C=N/NC(=O)CN2CCN(Cc3ccc(Cl)cc3)CC2)cc1	.	95.3*	30.8	1.8
COc1cccc(CNC(=O)Cn2c(=O)c(-c3ccccc3)nc3ccccc32)c1	-11.0	.	.	.
C=c1cc(C)ccc1=C1NN=C(NC(=O)c2ccc(S(=O)(=O)N(C)C)cc2)O1	-12.0	.	.	.
CCCCS(=O)(=O)N1CCN(CC(F)(F)F)CC1	-23.0	.	.	.
O=C(C[C@H]1CCCCN1S(=O)(=O)c1cccs1)NCc1cccnc1	-7.0	.	.	.
COc1ccc(CCC(=O)NCC2CCCN2c2ccccc2)cc1Br (configuration not stated)	20.0	.	.	.
O=C(c1ccc2c(c1)[nH]c(=S)n1c3ccccc3nc21)N1CCN(c2ncccn2)CC1	-8.1	90.9*	-11.6	2.0
CCN1CCCc2cc(CCNC(=O)c3ccc4c(c3)OCO4)ccc21	65.0*	.	.	.
C=CCN1C(=O)/C(=C2/Sc3ccc(OC)cc3N2C)SC1=Nc1ccc(OC)cc1	.	.	.	1.7
O=c1c(O)c(-c2ccc(O)c(O)c2)oc2cc(O)ccc12	-5.4	57.8*	-17.4	.
COc1ccc(-c2nnc3ccc(OCCNC(=O)COc4ccc(C)c(C)c4)nn23)cc1	-13.0	.	.	.
